SMN2 splice up – enhancers of SMN2 splice variant expression | HEK293 SMN2-luciferase splicing reporter, luminescence, 30-36 h | Potency, µM (series often up to 46.1 µM), without a hit: top-dose activity change, positive = activation, usual class: activators | 210,000 compounds, 2.8% hits; also: % of control where 0% means no effect; nearly all actives have a fitted effect of over 55% in size
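HEK293 cells carry an SMN2 minigene-luciferase reporter in which exon 7 inclusion puts luciferase in frame. Cells were seeded at 2000 cells/well, attached for 10-12 hours, then exposed to compounds for 30-36 hours at 37C before ONE-Glo luminescence.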
NPC1 promoter act – activators of NPC1 promoter; Huh7 NPC1 promoter luciferase reporter, 24 h; Potency, µM (titrated, usually from 9.22 µM), inactives show at the highest dose activation, actives largely listed as activators; 320,000 compounds, 2.4% hits; AID 485313; also: % of control where 0% means no effect; nearly all actives have a fitted effect of over 60% in size
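Luminescence from an NPC1 promoter-driven luciferase reporter in stably transfected Huh7 cells was measured after 24 h compound treatment at 37 °C, followed by 10 min ambient incubation with luciferase detection reagent.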
Rab9 promoter act – activates the Rab9 promoter; Potency, µM (doses to about 9.22 µM), inactives show top-dose activation, negative = inhibition, actives largely listed as activators; AID 485297; Huh7 Rab9 promoter-luciferase reporter, luminescence, 24 h; 320,000 compounds, 2.8% hits; also: % of control where 0% means no effect; nearly all actives have a fitted effect of over 60% in size
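Cells were plated at 1500 per well in reduced-serum medium with 10% FBS and left 2 h. Compound in DMSO was then added for 24 h at 37 °C. Reporter signal was read by luminescence after 10 min with luciferase detection reagent.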
FLuc counter – firefly luciferase modulation, counter-screen for miR-21 project | P08659 | Potency, µM (highest dose often 57.5 µM), for the others: at the top dose activity change, negative = inhibition, usual class: inhibitors | AID 588342 | purified FLuc, Km substrates, luminescence inhibition | 360,000 compounds, 6.9% hits;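 also: plate controls were vehicle for no effect and reference inhibitor for full effect; nearly all actives have a fitted effect of over 55% in size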
Target sequence (P08659 whole entry, looked up): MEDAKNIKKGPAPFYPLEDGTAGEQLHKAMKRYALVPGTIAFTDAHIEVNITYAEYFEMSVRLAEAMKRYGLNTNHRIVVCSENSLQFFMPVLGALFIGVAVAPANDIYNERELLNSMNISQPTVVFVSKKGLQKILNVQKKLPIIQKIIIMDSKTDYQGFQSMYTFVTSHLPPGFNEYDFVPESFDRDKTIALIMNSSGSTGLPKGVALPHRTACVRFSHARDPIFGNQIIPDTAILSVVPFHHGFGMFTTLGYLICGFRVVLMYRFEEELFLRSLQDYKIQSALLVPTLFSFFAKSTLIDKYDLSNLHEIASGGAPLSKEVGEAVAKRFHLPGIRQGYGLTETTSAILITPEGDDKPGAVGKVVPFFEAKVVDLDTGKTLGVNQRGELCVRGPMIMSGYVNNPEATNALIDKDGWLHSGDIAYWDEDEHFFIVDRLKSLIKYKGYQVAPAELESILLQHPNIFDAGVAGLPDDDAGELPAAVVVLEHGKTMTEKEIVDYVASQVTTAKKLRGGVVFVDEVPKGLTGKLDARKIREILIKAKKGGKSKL
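Purified P. pyralis luciferase, 10 nM final, with Km-level 10 uM D-luciferin and 10 uM ATP in 50 mM Tris acetate pH 7.5, 10 mM Mg acetate, 0.01% Tween-20, 0.05% BSA; 6-point qHTS titration about 60 µM downward; luminescence read.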
ELG1 genotox – induces genotoxicity in HEK293T cells with luciferase-tagged ELG1. Potency, µM (titrated, usually from 46 µM), inactives show at the top dose activity change, positive = activation, hits mostly activators. AID 504466. HEK293T ELG1-luciferase reporter, luminescence, 16 h. 330,000 compounds, 1.3% hits; also: % of control where 0% means no effect; nearly all actives have a fitted effect of over 60% in size
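16 hr compound incubation (37 °C, 5% CO2) of HEK293T cells carrying luciferase-tagged ELG1; luciferase then measured by ONE-Glo luminescence after 30 min at RT.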
Luc counter – blocks Kinase-Glo luciferase, a counter-screen artifact | Kinase-Glo luciferase, ATP luminescence, 8 min | Potency, µM (highest dose often 38.3 µM), without a hit: top-dose activity change, negative = inhibition, actives largely listed as inhibitors | 200,000 compounds, 0.28% hits | AID 1379; also: % is scaled to controls: 0 for no effect and ±100 for the full control effect; nearly all actives have a fitted effect of over 60% in size
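Luminescence was the read-out, taken after 8-minute incubation at ambient temperature. Luciferase turned over luciferin with 10 uM ATP in imidazole pH 7.2 buffer containing KCl, MgCl2, Tween 20 and BSA.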
* = called active by the depositor; ? = inconclusive; . = no result shown; [ ] = remark or other dose. Compounds with a hit are over-represented: about 7.3% of the library has one in this group of screens. Calls follow the shape of the dose curve; as a rule, active = well fitted curve in the direction sought with a large enough effect; inconclusive = small, poorly fitted or top-dose-only effect, or another doubt; inactive = no such curve, though single readings can be large; an effect the other way counts as inactive or inconclusive. Potency is read from the fitted curve at half-maximal effect.

SMILES	SMN2 splice up	NPC1 promoter act	Rab9 promoter act	FLuc counter	ELG1 genotox	Luc counter
CSc1ccc(CNC(=O)Cc2ccc(NC(=O)C3=C(C)OCCS3)cc2)cc1	.	-0.9%	?	1.35µM*	13µM*	.
N#C/C(=C\c1cccc(Cl)c1)C(=O)c1ccccc1	.	-1.5%	0.7%	?	6.0%	.
O=C(/C=C/Nc1ccc(F)cc1F)c1cccs1	0.398µM*	0.562µM*	2µM*	0.107µM*	?	7.94µM*
COc1ccc(-c2cc(=O)n(-c3ccc([N+](=O)[O-])cc3)[nH]2)cc1	9.0%	-0.9%	-5.2%	21.3µM*	0.8%	-3.2%
c1ccc2sc(-c3ccc4c(c3)OCO4)nc2c1	7.08µM*	0.562µM*	0.316µM*	0.536µM*	0.581µM*	12.6µM*
O=C(CSc1nnc(NC(=O)c2ccc(F)cc2)s1)NC1CCCC1	.	?	3.55µM*	2.39µM*	?	.
COc1ccc(-c2cc3nc4c(c(=O)n3[nH]2)CCC4)cc1	10µM*	?	2.82µM*	4.26µM*	?	-12.2%
Cc1ccc(CNc2ncnc3c2cnn3-c2ccccc2)cc1	-18.5%	5.0%	16.0%	-12.5%	7.2%	2.1%
Cc1ccccc1Cn1ccc(-c2ccc3c(c2)OCO3)n1	4.6%	?	28.8%	15.1µM*	-1.0%	-1.2%
O=C(Nc1cccc(-c2nc3ccccc3s2)c1)c1ccc2c(c1)OCO2	-3.7%	13.8%	-1.7%	12µM*	1.0%	-1.1%
Cc1ccc(C(=O)Nc2cccc3cccnc23)cc1Cl	-13.3%	.	.	10.7µM*	.	.
OCC1OC(n2cnc3c(=S)nc[nH]c32)C(O)C1O (stereo unspecified)	-37.9%	.	.	.	.	-1.2%
O=c1c(=O)n(-c2ccc(F)c(F)c2)ccn1Cc1ccc(F)cc1Cl	.	.	.	1.6%	.	.
Cn1c(C(=O)NCCCN2CCCCCC2)cc2c(=O)n(C)c3ccccc3c21	12.6µM*	-2.1%	-9.3%	0.4%	?	4.6%
O=C(CCc1nc2ccccc2s1)Nc1ccccc1	-0.9%	1.4%	1.7%	?	0.0%	1.9%
O=C1C2=C(Nc3ccccc3SC2c2ccccc2C(F)(F)F)c2ccccc21 (stereo unspecified)	-22.4%	.	.	-1.0%	.	.
COc1ccccc1N1CCN(C(=O)c2ccc(NC(C)=O)cc2)CC1	-23.9%	-2.9%	-0.2%	4.2%	-1.5%	1.5%
COc1ccc(/C=N/Nc2ncnc3sc(C)c(C)c23)cc1	5.6%	1.9%	-4.3%	19µM*	4.8%	-0.8%
COc1cc(OC)cc(C(=O)NC(=S)Nc2ccc3c4c(cccc24)CC3)c1	-11.2%	-1.9%	-1.4%	0.7%	-2.3%	4.3%
C=CCNC(=O)c1ccccc1NC(=O)COc1ccccc1	-10.1%	0.3%	-3.3%	0.2%	-6.2%	3.3%
COc1ccc(C(=O)NCC(=O)OCC(=O)NC23CC4CC(CC(C4)C2)C3)cc1	.	.	.	.	4.4%	.
COc1ccccc1/C=C/C(=O)c1c2c(c(C)[nH]c1=O)CCCC2	-54.2%	0.1%	-30.1%	-7.5%	-4.8%	0.9%
CCC(=O)Nc1ccc(-c2nc3ncccc3o2)cc1C	?	.	.	-17.8%	.	.
COc1cc(NC(=O)Nc2cccc3cccnc23)cc(OC)c1OC	.	-2.0%	6.6%	19µM*	5.8%	.
CCOc1ccc2nc(N3CCCC(C(=O)NC4CCCC4)C3)sc2c1 (stereo unspecified)	.	?	?	3.01µM*	-6.4%	.
c1cncc(CNCc2cccnc2)c1	-5.3%[9.22 µM]	.	.	.	.	-4.5%[7.66 µM]
CC(Sc1nc2ccccc2c(=O)n1C)C(=O)Nc1ccc2c(c1)OCCO2 (stereo unspecified)	.	-14.8%	-24.9%	-18.6%	-2.8%	.
Oc1ccc(C2C[C@H]3CC[C@@H]2C3)cc1O (stereo partly specified)	.	-14.9%	7.0%	12µM*	?	.
COc1ccc2c(c1)NC(c1cccnc1)=NC(c1ccc(F)cc1)=N2	27.0%	.	.	?	.	.
COc1ccc(C(=O)c2oc3ccccc3c2NC(=O)c2nc(SC)ncc2Cl)cc1Cl	6.8%	.	.	2.4%	.	.

Source: PubChem (National Center for Advancing Translational Sciences (NCATS))
